Bioassay records (PubChem)
The list is not random: actives were taken first. Their share in the collection is about 4.5%.
ssDAF12 agonist: activates DAF-12 receptor from parasite S. stercoralis | HEK293 ssDAF-12/GRIP1 lit1-tk-luc reporter, luminescence; % of 3 µM dafachronic acid response | 370,000 compounds, 1% hits | activation, % at 6.8 µM | AID 652126;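 active = activation above the mean over all tested compounds plus 3 SD, cut at about 0.9% in these data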;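 note: 0% = DMSO-only wells and 100% = 3 µM delta7-dafachronic acid wells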
hgDAF-12 ag: activates the H. glycines DAF-12 receptor ligand-binding domain; HEK293 GAL4-hgDAF12 UAS-luciferase reporter, agonist luminescence; normalized to butyrate control; activation, % at 6.8 µM; 370,000 compounds, 1.8% hits; AID 687014;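 active = activation above a cutoff set at the mean of all screened compounds plus 3 SD, cut at about 10% in these data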;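 note: 0% = DMSO wells and 100% = sodium butyrate wells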
FXN GAA850 act: frataxin GAA850 promoter activation. activation, % at 6 µM. 360,000 compounds, 0.56% hits. HEK293 lucGAA850 FXN promoter luciferase reporter, 24 h; percent of 10 µM SAHA response;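 active = activation above the average of all compounds screened plus 3 SD, cutoff fixed separately per campaign, cut at about 7.5% in these data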;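 note: 0% = DMSO wells and 100% = 10 µM SAHA wells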
DAX1 inh-1: inhibits human nuclear receptor DAX1. inhibition, % at 6.75 µM. AID 504766. P51843. 340,000 compounds, 0.99% hits. HEK293 Gal4-DAX1 luciferase reporter, luminescence;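 active = inhibition above the mean over all tested compounds plus 3 SD, cut at about 4.2% in these data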;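 note: 0% = DAX1-transfected cells with DMSO and 100% = empty-vector control cells with DMSO; inhibition shows as a rise in luminescence from relieved DAX1 repression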
Target sequence (P51843 207-470 limits assumed): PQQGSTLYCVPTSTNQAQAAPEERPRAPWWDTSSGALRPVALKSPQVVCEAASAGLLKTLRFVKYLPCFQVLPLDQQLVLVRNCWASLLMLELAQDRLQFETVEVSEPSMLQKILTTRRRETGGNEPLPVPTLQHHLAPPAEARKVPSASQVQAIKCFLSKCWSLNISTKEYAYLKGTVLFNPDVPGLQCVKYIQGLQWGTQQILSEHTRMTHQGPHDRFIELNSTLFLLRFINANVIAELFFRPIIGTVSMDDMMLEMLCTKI
hcDAF-12 act: H. contortus DAF-12 activation, primary screen; HEK293 hcDAF-12 lit1-tk-luc reporter, luminescence; 0% DMSO, 100% Δ7-dafachronic acid; 370,000 compounds, 1.4% hits; activation, % at 6.8 µM; AID 652067;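 active = activation above the mean of all tested compounds plus 3 SD, cut at about 5.5% in these data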;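 note: 100% = response to 3 µM Δ7-dafachronic acid high control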
DAX1 inh-2: DAX1 (NR0B1) inhibition, primary screen; HEK293T StAR-luciferase reporter, SF-1/DAX-1 repression relief; inhibition, % at 6.8 µM; 370,000 compounds, 1.1% hits;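 active = inhibition above the mean over all tested compounds plus 3 SD, cut at about 3.6% in these data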;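 note: 0% = DAX-1 cells with DMSO and 100% = cells lacking DAX-1 with DMSO; higher inhibition means more luminescence from relief of DAX-1 repression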
* = called active by the depositor; . = no result given.

SMILES | ssDAF12 agonist | hgDAF-12 ag | FXN GAA850 act | DAX1 inh-1 | hcDAF-12 act | DAX1 inh-2
Cc1cc(NS(=O)(=O)c2ccc(NS(=O)(=O)c3ccc(CC(C)C)cc3)cc2)nc(C)n1 | -1 | -1 | -1 | 5.8* | -1 | 0
Fc1ccc(NC(=S)NCCN2CCOCC2)c(F)c1F | -1 | 1 | 1 | -1 | 0 | -1
COc1ccc(Cl)cc1N1C(=O)C2CCCN2C1c1ccc(F)cc1 (stereo not drawn) | -1 | 4 | -1 | 4.5* | 1 | 0
O=C(NC1CCC1)c1ccc(C#Cc2cccc(F)c2)nc1 | -1 | 11* | . | . | 2 | 0
CC1CC(C)CN(CCCNC(=O)c2ccc3nc(N4CCCCC4)sc3c2)C1 (stereo not drawn) | -1 | 3 | 1 | 0 | 4 | 2
COc1ccc2nc(Cl)c(/C=N/Nc3ccccn3)cc2c1 | -1 | 10 | 4 | 1 | 2 | 4.1*
O=C(NC(=S)NNC(=O)c1ccccc1O)c1cccnc1 | 0 | 2 | -1 | 4.3* | 2 | 2
COCC(=O)Nc1nc2ccccc2s1 | 0 | 6 | 1 | 2 | 6.0* | 1
O=C(O)COc1ccc(Br)cc1/C=N\Nc1ccccn1 | . | . | 2 | 4.7* | . | .
COC(=O)c1ccc2nc(-c3ccc(C)cc3)c(Cc3ccccc3)n2c1 | 0 | 5 | . | . | 0 | 1
COc1cc(CO)ccc1OCc1ccc(Cl)nc1 | 1.3* | 11* | 3 | 4 | 3 | 0
COc1cccc(/C=C2\CC3(OC(=O)c4ccccc4)CCCN2C3)c1 (stereo not drawn) | -1 | -2 | . | . | 2 | 0
O=C(Nc1ccc(F)c(Cl)c1)c1ccc2c(c1)OCO2 | 0 | 11* | 3 | 3 | 6.2* | 2
COc1ccc(CNc2ccc3c(c2)nc(C)n3C)cc1 | -1 | 6 | -2 | 0 | 3 | 2
COC(=O)[C@]12C[C@H](CC(=O)NCc3cccc(C(F)(F)F)c3)C(=O)N(Cc3ccc4c(c3)OCO4)C1=C[C@H](C(C)C)O[C@@H]2C1CC1 | -1 | 1 | . | . | -2 | 0
COc1ccc(C(=O)NC(=S)Nc2ccccc2F)cc1 | -1 | 11* | 6 | 1 | 2 | 1
CCC(CO)Nc1cccc2c1S(=O)(=O)N(Cc1cn(Cc3ccc(F)cc3)nn1)Cc1ccccc1O2 (stereo not drawn) | -1 | -3 | . | . | -2 | -1
Cc1ccc(N=Nc2c(C)[nH]n(C(N)=S)c2=O)cc1 | 1.0* | 6 | 3 | 2 | 3 | 1
COC(=O)CSc1nnc(-c2ccc(NS(=O)(=O)c3c(C(C)C)cc(C(C)C)cc3C(C)C)cc2)o1 | -2 | 0 | . | . | 0 | 1
NC(=O)C1CCCN(Cc2ccc3ccccc3c2)C1 (stereo not drawn) | -1 | -2 | 1 | 5.1* | -1 | -1
COc1ccc(CCN=C(N)C(C)c2ccccc2)cc1OC (stereo not drawn) | -1 | 2 | 0 | -2 | 1 | 0
CCCc1nnc(SCC(=O)N(CC)CC)n1CC1CCCO1 (stereo not drawn) | -1 | -2 | 0 | 5.5* | 0 | 0
COc1ccccc1NC(=O)Nc1ccc2c(c1)OCCO2 | 0 | 13* | 8 | 8.0* | 1 | 2
NNC(=O)CNc1ccccc1Cl | 1.0* | 0 | 2 | 2 | 0 | 0
CN(C)/C=N/c1cnc(C(=O)c2ccc(Cl)cc2)n1C | 0 | 12* | 3 | 3 | 6.4* | 3
SMILES | ssDAF12 agonist | hgDAF-12 ag | FXN GAA850 act | DAX1 inh-1 | hcDAF-12 act | DAX1 inh-2
O=C1OC(=O)c2cc([N+](=O)[O-])ccc21 | -2 | 1 | -1 | 0 | -2 | 0
CCN1CCN(c2ccc(S(=O)(=O)N3CCOCC3)cc2NC(=O)c2ccc(C)cc2C)CC1 | -1 | 0 | 1 | 1 | 0 | 3.9*
N/C(=N\OC(=O)c1ccc(F)cc1)c1nonc1N | 0 | 4 | 1 | 0 | 0 | 1
CC(=O)C(Sc1nc(N(C)C)nc(N(C)C)n1)C(=O)Nc1ccccc1 (stereo not drawn) | -1 | 0 | -1 | 1 | 1 | 0
CC(C)C(NS(=O)(=O)c1ccc2c(c1)oc(=O)n2C)C(=O)N1CCN(c2ccccc2F)CC1 (stereo not drawn) | -1 | -1 | -2 | 4.8* | -1 | -1
CCCCN(C)C(=O)CSc1nnc(-c2cccnc2)n1C1CCCCC1 | -1 | -4 | . | . | -2 | 1
